Data as given in PubChem BioAssay AID1259376 (The Scripps Research Institute Molecular Screening Center, 2018).
In all, about 4,700 compounds went through this assay and about 360 (7.7%) were called active. These entries were drawn from the full list. Unmarked numbers belong to inactive results.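 The calls were made as follows: active = inhibition above a cutoff derived from the DMSO control wells (cut at about 30% in these data); inactive = the rest.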

Assay: AlphaScreen optical interference compounds, counter-screen for MITF inhibitor project, biochemical, triplicate (AID 1259376)
Settings: LysRS AlphaScreen counterscreen, signal interference, at 2.6 µM, active compounds read high

SMILES | inhibition
CCCS(=O)(=O)N1CCN(C(C)C)CC1 | 9.53%
CCOc1ccc(CN2CCCN(C)CC2)cc1 | 0.42%
CCN1CCN(CC(O)COc2cccc(C(=O)OC)c2)CC1 (configuration not stated) | -1.14%
COC(=O)c1sc(NC(=O)c2ccccc2C)c(C#N)c1C | -2.84%
Clc1ccc(CN2CCN(CC3CC=CCC3)CC2)cc1 (configuration not stated) | 1.68%
c1ccc(Oc2cccc(OCCCCn3cncn3)c2)cc1 | 0.8%
CCN(C(=O)Cc1nc(N)n[nH]1)C1(C(=O)Nc2ccc(C)cc2)CCCCC1 | 101% (active)
CCN(CC)CC(=O)Nc1c2c(nc3ccccc13)N(c1cccc(C)c1)CC2 | 1.32%
CC(=O)c1cccc(N2C(=O)c3cccnc3C2=O)c1 | 27.9%
CCCS(=O)(=O)N1CCN(Cc2cccc(Cl)c2)CC1 | 13.1%
COc1cccc(OC)c1C(=O)N1CCN(Cc2ccccc2F)CC1 | 20.4%
O=C(CN1CCN(CC(=O)c2ccco2)CC1)Nc1ccc(Cl)c(Cl)c1 | 10.6%
CCC(C)c1ccccc1NC(=O)CN(C)CC(=O)Nc1ccccc1SC (configuration not stated) | 3.28%
c1ccc(-n2cc(CN3CCOCC3)c(-c3ccc4c(c3)OCCO4)n2)cc1 | 10%
CCCCCCOC(=O)c1cc(C(=O)OCCCCCC)c(C)nc1C | -5.97%
CC(=O)N1CCN(C(=O)c2ccc(N3CC4CC(C3)c3cccc(=O)n3C4)c(NC(=O)c3cccnc3)c2)CC1 (configuration not stated) | -7.87%
Clc1cccc(CN2CCN(C3CCCC3)CC2)c1 | 9.81%
Cc1ccc(OCCCCNCCN2CCOCC2)c(Br)c1 | 13.8%
COc1ccc(NC(=O)CN2CCN(C)CC2)c(OC)c1 | 13.8%
CN(CCC(=O)O)Cc1cccc(Cl)c1 | -6.2%
CCOc1ccc(OCCCCNCCO)cc1 | 15.9%

SMILES | inhibition
COc1ccc(OCCn2ccnc2C)cc1 | -3.46%
COc1ccc(CN2CCN(Cc3ccccc3C(F)(F)F)CC2)cc1OC | 17.4%
CCS(=O)(=O)N1CCN(C2CCCCC2C)CC1 (configuration not stated) | 7.29%
Cn1c(=NC(=O)COc2ccccc2)sc2cc(S(C)(=O)=O)ccc21 | 12.4%
O=C(NN1C(=O)c2ccccc2C1=O)c1cccc(F)c1 | -4.68%
COc1ccc(CN2CCN(Cc3ccccc3C)CC2)c(OC)c1OC | -1.44%
Cc1cccnc1NC(=O)CSc1nnc(COc2ccc(C(C)C)cc2)n1C | 9.54%
N#Cc1ccc(OCC(=O)Nc2nc(-c3ccccn3)cs2)cc1 | 100% (active)
O=C1NC(c2ccccc2[N+](=O)[O-])C(C(=O)c2cccs2)C(O)(C(F)(F)F)N1 (configuration not stated) | 12.5%
COc1ccc(C(=O)COC(=O)CNS(=O)(=O)/C=C/c2ccc(C)cc2)cc1OC | 5.32%
Cc1cc(NC(=O)/C=C/C(=O)N(CC(=O)NC2CCCC2)c2ccc(F)cc2)no1 | 10.1%
COc1cc(CN2CCN(Cc3cc(OC)c(OC)cc3OC)CC2)cc(OC)c1 | -0.77%
O=C(c1cccc(Cl)c1)N1CCN(Cc2cccnc2)CC1 | 7.21%
COc1cc(Nc2ncnc3c2nc(N2CCOCC2)n3C(C)C)cc(OC)c1OC | 13.7%
CC1CCCCC1NC(=O)CSc1nnc(-c2ccncc2)n1CCCN(C)C (configuration not stated) | 14.7%
CN1CCN(CCOCCOc2ccccc2Cl)CC1 | 11.5%
c1cncc(CCNc2ccc3ncc(-c4cc5ccccc5o4)n3n2)c1 | 6.63%
CSc1ccc(CN2CCN(S(=O)(=O)c3ccc([N+](=O)[O-])cc3)CC2)cc1 | 30% (active)
COC(=O)CSc1nc(C2CC2)nc2ccccc12 | 9%
COc1cc(CN2CCN(Cc3ccccc3Br)CC2)cc(OC)c1 | 9.78%
Cc1n[nH]c(=O)nc1N/N=C/c1cccs1 | 100% (active)

SMILES | inhibition
CCN1CCN(CCOc2ccc(-c3ccccc3)cc2)CC1 | 9.15%
COc1cc(CN2CCN(Cc3ccco3)CC2)c([N+](=O)[O-])cc1OC | 13%
O=C(Nc1ccc(-c2ccncc2)c(C(F)(F)F)c1)C1COc2ccccc2O1 (configuration not stated) | 5.92%
Brc1cccc(CN2CCN(Cc3cccnc3)CC2)c1 | -5.02%
N#C/C(=C/c1ccc(-c2ccc3c(c2)C(=O)NC3=O)o1)C(=O)O | 13.4%
N#Cc1ccc(/C=N/NC(=O)c2cc([N+](=O)[O-])cc([N+](=O)[O-])c2)cc1 | -2.55%
Cc1cc(NC(=O)CSc2ccc(-c3ccccn3)nn2)no1 | 93.4% (active)
COc1ccc(CN2CCN(Cc3cccc(Br)c3)CC2)c(OC)c1 | 22.2%
COc1cc(OC)c(OC)cc1CN1CCN(Cc2ccc(F)cc2)CC1 | -4.28%
CSc1ccc(CN2CCN(Cc3cccc(Oc4ccccc4)c3)CC2)cc1 | 6.5%
O=C(CCC(=O)OCc1ccc(Cl)cc1)Nc1ccc([N+](=O)[O-])cc1 | 14.7%
CC(C)c1ccc(C2/C(=C(/O)c3ccccc3)C(=O)C(=O)N2CCN(C)C)cc1 (configuration not stated) | 15.2%
CCN(CC)CCN1COc2c(cc(Cl)c3cccnc23)C1 | 100% (active)
CC[C@@H]1NC(=O)[C@H]2CN(C(=O)NCc3ccccc3)CCN2C1=O | 2.23%
C=CCNCCOCCOc1cc(C)ccc1C(C)(C)C | 15.9%
Fc1cccc(Cl)c1Cn1nnc(-c2ccncc2)n1 | 12.8%
COC(=O)C1(C)NC(c2ccc(C)cc2)C2C(=O)N(c3ccc(F)cc3)C(=O)C21 (configuration not stated) | 11.6%
COc1cc(CN2CCN(Cc3ccc(Cl)cc3)CC2)c([N+](=O)[O-])cc1OC | 4.12%
COc1ccc(C(=O)N2CCN(Cc3ccccc3C(F)(F)F)CC2)cc1OC | 20.4%
CCOc1ccccc1N1CCN(Cc2cc(OC)c(O)c([N+](=O)[O-])c2)CC1 | 16.9%
